Test in all cases: DAPPL (digital affinity profiling via proximity ligation, sequencing); 10 mM Tris-HCl pH 7.5, 50 mM NaCl, 1 mM DTT, 4% glycerol, room temperature, 30 min; GST-TFs on glutathione beads, 16-mer random dsDNA library, 0.1% formaldehyde crosslink after washing; high values mean tight binding
The target of assay [1] is T1, FEV (Homo sapiens, UniProt Q99581 1-238).
T1 sequence: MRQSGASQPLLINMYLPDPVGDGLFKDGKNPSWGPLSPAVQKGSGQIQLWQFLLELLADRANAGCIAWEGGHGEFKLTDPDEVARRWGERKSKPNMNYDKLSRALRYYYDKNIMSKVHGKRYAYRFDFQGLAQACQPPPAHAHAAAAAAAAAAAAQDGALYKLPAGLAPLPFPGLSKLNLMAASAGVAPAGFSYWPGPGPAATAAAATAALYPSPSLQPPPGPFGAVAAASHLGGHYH
To be noted: protein: recombinant; tags: N-terminal GST; dsDNA, one strand shown. In short, it runs like this:
(§1)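 Binding signal is each hexamer's read frequency for a factor divided by its frequency in the tag-only sample. The factors were GST-fused human transcription factors from yeast, captured on glutathione beads, DNA-barcoded and pooled with that sample. Pools were incubated with 200 nmole of a random double-stranded 16-mer DNA library in Tris/NaCl/DTT/glycerol buffer at room temperature for 30 min, then washed, crosslinked with 0.1% formaldehyde, proximity-ligated with BsaI/T4 ligase (1 h, 37 °C), PCR-amplified and sequenced on an Illumina NextSeq500.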

Assay [2] has as its target ETV5 (Homo sapiens, UniProt P41161 1-510). To be noted: protein: recombinant; tags: N-terminal GST; dsDNA, one strand shown. In short, it runs like this:
as §1

Assay [3] concerns the target HSF1 (Homo sapiens, UniProt Q00613 1-529). To be noted: protein: recombinant; tags: N-terminal GST; chain copies: 3; dsDNA, one strand shown. In short, it runs like this: as §1
The target of assay [4] is T2, SPIC (Homo sapiens, UniProt Q8N5J4 1-248).
T2 sequence: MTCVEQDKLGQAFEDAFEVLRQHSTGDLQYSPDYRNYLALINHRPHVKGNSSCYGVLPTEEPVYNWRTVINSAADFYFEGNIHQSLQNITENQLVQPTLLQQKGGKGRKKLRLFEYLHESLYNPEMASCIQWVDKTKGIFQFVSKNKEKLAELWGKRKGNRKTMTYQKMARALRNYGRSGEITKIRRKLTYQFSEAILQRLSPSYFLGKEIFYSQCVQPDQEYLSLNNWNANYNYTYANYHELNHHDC
As to conditions: protein: recombinant; tags: N-terminal GST; dsDNA, one strand shown. In short, it runs like this: as §1

The target in assay [5] is ELF4 (Homo sapiens, UniProt Q99607 1-663). As to conditions: protein: recombinant; tags: N-terminal GST; dsDNA, one strand shown. The method, boiled down:
as §1

Assay [6] deals with T3, ELK4 (Homo sapiens, UniProt P28324-2 1-405).
T3 sequence: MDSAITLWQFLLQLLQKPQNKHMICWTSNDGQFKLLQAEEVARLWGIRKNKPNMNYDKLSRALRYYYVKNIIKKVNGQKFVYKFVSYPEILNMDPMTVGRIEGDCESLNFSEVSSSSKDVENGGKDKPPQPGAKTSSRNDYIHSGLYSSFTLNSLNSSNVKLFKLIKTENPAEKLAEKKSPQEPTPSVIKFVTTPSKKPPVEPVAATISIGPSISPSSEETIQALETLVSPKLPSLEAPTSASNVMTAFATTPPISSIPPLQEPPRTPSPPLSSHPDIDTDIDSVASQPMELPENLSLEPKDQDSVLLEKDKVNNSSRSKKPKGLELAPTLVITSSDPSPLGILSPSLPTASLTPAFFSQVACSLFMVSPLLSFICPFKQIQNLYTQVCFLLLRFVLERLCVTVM
As to conditions: protein: recombinant; tags: N-terminal GST; dsDNA, one strand shown. The method, boiled down: as §1

The target of assay [7] is T4, ETV2 (Homo sapiens, UniProt O00321 1-342).
T4 sequence: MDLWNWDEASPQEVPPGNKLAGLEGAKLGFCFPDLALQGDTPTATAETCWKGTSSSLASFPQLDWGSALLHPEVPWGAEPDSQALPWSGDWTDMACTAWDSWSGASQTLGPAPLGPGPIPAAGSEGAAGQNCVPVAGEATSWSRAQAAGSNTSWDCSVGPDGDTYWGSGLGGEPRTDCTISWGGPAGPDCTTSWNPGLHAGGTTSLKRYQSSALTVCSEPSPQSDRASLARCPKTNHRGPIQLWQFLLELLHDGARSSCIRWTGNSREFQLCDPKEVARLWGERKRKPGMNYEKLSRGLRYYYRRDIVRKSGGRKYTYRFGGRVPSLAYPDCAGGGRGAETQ
To be noted: protein: recombinant; tags: N-terminal GST; dsDNA, one strand shown. The method, boiled down: as §1

For assay [8], the target named is T5, ELF3 (Homo sapiens, UniProt P78545 1-371).
T5 sequence: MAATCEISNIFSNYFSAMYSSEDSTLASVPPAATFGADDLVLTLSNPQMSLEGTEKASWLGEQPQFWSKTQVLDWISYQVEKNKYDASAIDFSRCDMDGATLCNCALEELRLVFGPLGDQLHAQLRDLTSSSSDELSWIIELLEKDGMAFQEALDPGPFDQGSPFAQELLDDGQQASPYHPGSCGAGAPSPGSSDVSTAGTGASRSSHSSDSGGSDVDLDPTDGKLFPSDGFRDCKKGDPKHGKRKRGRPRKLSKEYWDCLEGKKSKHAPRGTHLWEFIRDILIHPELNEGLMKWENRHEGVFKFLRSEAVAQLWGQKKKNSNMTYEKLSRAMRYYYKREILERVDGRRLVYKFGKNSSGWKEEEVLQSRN
To be noted: protein: recombinant; tags: N-terminal GST; dsDNA, one strand shown. In short, it runs like this: as §1

For assay [9], the target named is CRX (Homo sapiens, UniProt O43186 1-299). To be noted: protein: recombinant; tags: N-terminal GST; dsDNA, one strand shown. In short, it runs like this:
as §1

Assay [10] has as its target ETV1 (Homo sapiens, UniProt P50549 1-477). As to conditions: protein: recombinant; tags: N-terminal GST; dsDNA, one strand shown. The method, boiled down:
as §1

For assay [11], the target named is T6, ERF (Homo sapiens, UniProt P50548 1-548).
T6 sequence: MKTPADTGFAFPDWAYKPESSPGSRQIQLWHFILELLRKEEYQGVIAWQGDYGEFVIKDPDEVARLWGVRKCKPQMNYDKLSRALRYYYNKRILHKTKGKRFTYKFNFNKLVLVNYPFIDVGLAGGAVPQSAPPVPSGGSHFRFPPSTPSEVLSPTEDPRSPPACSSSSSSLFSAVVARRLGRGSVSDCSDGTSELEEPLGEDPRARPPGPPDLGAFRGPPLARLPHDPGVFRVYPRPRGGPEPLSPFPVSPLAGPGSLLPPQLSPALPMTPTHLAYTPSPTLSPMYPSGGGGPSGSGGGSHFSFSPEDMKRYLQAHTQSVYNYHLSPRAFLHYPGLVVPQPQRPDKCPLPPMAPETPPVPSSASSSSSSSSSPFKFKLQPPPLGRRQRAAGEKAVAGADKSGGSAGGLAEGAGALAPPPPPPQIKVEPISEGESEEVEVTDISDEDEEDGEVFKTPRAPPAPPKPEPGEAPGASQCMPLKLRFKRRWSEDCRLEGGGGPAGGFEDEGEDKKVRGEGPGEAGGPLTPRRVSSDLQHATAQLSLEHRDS
As to conditions: protein: recombinant; tags: N-terminal GST; dsDNA, one strand shown. The method, boiled down: as §1

The target in assay [12] is T7, ETV3L (Homo sapiens, UniProt Q6ZN32 1-361).
T7 sequence: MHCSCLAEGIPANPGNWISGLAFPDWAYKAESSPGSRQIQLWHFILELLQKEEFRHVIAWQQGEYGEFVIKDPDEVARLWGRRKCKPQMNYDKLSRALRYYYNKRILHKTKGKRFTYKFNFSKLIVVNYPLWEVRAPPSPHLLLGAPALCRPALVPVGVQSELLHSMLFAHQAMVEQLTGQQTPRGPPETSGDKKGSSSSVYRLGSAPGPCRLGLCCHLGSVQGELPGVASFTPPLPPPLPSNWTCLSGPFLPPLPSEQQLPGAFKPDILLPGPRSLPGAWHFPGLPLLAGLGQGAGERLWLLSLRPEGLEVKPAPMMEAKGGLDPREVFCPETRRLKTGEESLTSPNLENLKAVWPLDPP
To be noted: protein: recombinant; tags: N-terminal GST; dsDNA, one strand shown. The method, boiled down: as §1

For assay [13], the target named is T8, ETS2 (Homo sapiens, UniProt P15036 1-469).
T8 sequence: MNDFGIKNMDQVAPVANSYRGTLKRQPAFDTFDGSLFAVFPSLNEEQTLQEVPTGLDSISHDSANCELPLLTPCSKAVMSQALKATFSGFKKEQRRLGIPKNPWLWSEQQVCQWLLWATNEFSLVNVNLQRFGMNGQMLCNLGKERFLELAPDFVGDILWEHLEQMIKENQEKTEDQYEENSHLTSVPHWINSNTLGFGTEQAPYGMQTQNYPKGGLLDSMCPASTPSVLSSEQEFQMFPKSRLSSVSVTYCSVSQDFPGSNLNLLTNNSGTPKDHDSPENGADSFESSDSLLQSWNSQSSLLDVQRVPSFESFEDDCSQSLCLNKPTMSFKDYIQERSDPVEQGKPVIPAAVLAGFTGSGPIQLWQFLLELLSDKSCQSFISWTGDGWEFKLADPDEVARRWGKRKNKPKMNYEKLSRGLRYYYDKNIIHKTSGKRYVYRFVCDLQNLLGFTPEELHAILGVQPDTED
As to conditions: protein: recombinant; tags: N-terminal GST; dsDNA, one strand shown. The method, boiled down:
as §1

In assay [14] the target is T9, SPDEF (Homo sapiens, UniProt O95238 1-335).
T9 sequence: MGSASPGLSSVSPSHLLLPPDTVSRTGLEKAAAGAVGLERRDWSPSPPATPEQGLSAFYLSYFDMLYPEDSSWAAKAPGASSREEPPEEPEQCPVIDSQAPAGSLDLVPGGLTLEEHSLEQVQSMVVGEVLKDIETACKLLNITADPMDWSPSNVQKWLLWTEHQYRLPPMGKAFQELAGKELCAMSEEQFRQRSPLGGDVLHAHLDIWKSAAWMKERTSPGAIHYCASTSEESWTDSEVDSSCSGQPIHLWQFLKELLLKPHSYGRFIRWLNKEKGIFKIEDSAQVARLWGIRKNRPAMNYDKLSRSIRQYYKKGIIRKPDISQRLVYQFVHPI
To be noted: protein: recombinant; tags: N-terminal GST; dsDNA, one strand shown. The method, boiled down:
as §1

The target in assay [15] is T10, ETV7 (Homo sapiens, UniProt Q9Y603 1-341).
T10 sequence: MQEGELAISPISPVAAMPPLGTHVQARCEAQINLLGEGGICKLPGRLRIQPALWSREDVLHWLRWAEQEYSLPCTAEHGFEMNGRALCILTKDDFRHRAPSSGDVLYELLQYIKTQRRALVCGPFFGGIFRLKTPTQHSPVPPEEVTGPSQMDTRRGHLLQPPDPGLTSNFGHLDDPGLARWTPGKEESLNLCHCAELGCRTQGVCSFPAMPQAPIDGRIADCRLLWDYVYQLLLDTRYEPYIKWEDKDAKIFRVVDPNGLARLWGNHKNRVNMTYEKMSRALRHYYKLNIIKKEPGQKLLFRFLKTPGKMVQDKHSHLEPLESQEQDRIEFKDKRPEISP
To be noted: protein: recombinant; tags: N-terminal GST; dsDNA, one strand shown. In short, it runs like this: as §1

Assay [16] concerns the target T11, ELF5 (Homo sapiens, UniProt Q9UKW6-2 1-255).
T11 sequence: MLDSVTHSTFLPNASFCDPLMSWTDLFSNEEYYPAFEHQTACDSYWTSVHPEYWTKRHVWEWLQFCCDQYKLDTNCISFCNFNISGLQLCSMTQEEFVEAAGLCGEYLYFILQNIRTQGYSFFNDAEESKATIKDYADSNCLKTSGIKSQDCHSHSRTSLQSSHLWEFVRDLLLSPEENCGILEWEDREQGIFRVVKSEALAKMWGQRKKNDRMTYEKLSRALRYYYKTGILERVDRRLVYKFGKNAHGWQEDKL
As to conditions: protein: recombinant; tags: N-terminal GST; dsDNA, one strand shown. In short, it runs like this:
as §1

The target of assay [17] is T12, ETV3 (Homo sapiens, UniProt P41162-2 1-143).
T12 sequence: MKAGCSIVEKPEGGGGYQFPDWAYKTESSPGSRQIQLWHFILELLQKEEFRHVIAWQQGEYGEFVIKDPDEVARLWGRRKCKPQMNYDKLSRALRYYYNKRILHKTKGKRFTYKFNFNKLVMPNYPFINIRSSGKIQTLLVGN
To be noted: protein: recombinant; tags: N-terminal GST; dsDNA, one strand shown. In short, it runs like this:
as §1

In assay [18] the target is ETV6 (Homo sapiens, UniProt P41212 1-452). As to conditions: protein: recombinant; tags: N-terminal GST; dsDNA, one strand shown. The method, boiled down:
as §1

Chain of HSF1 (Q00613 whole entry): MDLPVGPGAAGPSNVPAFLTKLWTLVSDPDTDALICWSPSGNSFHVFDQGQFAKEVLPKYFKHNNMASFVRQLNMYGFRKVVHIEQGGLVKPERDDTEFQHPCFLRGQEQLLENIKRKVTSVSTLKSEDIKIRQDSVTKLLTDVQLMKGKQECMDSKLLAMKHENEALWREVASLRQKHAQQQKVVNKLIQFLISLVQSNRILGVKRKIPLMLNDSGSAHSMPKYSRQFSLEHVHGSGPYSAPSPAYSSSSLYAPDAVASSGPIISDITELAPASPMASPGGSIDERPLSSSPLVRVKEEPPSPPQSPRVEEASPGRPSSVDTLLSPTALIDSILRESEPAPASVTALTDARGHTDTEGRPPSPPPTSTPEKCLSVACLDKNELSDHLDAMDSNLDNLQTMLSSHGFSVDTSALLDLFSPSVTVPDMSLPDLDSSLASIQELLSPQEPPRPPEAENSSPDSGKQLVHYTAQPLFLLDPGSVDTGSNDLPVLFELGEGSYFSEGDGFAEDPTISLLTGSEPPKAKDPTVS
Chain of ETV6 (P41212 whole entry): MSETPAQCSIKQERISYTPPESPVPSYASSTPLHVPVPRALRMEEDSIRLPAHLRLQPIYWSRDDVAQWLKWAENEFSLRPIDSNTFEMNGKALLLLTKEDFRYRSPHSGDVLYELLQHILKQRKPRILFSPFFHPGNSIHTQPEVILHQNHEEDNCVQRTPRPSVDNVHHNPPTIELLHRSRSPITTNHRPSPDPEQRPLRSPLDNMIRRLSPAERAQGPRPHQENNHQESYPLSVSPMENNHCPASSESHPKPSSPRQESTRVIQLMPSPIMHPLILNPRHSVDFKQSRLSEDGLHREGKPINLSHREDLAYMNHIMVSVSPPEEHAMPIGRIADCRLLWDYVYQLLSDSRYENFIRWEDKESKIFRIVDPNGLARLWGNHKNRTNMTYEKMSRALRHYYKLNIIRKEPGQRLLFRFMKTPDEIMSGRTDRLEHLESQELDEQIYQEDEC
Chain of ELF4 (Q99607 whole entry): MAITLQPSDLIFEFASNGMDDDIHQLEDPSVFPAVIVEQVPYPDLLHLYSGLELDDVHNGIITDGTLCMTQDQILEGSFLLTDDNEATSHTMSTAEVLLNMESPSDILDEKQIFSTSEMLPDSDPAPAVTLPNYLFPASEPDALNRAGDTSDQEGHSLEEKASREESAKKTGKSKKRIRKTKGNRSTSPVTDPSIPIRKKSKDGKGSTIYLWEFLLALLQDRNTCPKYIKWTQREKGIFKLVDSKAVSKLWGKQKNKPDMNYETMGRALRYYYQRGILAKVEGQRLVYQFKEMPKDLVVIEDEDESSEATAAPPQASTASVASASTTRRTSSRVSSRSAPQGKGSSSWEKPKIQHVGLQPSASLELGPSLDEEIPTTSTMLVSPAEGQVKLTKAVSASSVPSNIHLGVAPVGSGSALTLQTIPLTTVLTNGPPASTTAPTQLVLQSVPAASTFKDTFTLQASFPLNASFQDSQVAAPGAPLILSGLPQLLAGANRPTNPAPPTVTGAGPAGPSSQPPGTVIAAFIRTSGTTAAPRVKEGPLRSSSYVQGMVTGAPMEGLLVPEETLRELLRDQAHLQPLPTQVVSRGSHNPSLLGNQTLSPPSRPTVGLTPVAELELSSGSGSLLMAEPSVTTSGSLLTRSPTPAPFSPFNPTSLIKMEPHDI
Chain of ETV1 (P50549 whole entry): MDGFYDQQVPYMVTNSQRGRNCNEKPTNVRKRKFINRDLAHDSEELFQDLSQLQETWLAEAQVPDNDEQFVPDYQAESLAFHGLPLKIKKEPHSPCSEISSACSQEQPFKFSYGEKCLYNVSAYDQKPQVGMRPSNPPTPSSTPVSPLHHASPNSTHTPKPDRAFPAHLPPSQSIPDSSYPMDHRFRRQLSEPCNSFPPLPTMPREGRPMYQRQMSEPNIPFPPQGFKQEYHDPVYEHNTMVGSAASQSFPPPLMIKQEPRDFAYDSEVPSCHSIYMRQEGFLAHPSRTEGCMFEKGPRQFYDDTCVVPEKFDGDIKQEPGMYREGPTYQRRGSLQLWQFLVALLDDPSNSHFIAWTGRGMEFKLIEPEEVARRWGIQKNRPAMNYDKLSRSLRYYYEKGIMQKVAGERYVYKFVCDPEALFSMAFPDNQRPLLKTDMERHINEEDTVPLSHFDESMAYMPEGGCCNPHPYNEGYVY
Chain of CRX (O43186 whole entry): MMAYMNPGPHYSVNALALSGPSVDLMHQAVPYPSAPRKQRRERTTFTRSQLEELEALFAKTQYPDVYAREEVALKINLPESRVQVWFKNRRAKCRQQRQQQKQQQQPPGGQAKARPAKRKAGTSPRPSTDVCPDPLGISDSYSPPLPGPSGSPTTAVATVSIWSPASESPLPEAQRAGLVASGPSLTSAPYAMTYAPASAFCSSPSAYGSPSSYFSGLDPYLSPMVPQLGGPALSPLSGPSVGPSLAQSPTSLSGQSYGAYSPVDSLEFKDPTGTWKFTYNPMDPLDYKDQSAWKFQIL
Chain of ETV5 (P41161 whole entry): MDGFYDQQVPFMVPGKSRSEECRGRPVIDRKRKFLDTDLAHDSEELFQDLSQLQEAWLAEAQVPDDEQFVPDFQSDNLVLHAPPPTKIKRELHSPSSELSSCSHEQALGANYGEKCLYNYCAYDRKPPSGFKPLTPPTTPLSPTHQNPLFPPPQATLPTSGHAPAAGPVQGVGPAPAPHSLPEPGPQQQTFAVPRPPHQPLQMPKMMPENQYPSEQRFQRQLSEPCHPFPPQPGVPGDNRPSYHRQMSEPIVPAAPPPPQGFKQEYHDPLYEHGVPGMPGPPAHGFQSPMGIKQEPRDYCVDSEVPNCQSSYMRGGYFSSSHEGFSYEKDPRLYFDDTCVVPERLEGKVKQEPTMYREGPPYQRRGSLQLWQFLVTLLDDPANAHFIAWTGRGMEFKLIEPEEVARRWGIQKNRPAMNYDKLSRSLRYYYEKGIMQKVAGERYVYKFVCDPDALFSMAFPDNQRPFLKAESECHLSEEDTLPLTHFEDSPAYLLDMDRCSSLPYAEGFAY

Consider CTACGA, for which the binding signal was 1.34 fold enrichment (6-mer frequency, TF over GST control) in assay [1]; 1.2 fold enrichment (6-mer frequency, TF over GST control) in assay [2]; 1.25 fold enrichment (6-mer frequency, TF over GST control) in assay [3]; 1.17 fold enrichment (6-mer frequency, TF over GST control) in [4]; 1.24 fold enrichment (6-mer frequency, TF over GST control) in assay [5]; 1.22 fold enrichment (6-mer frequency, TF over GST control) in assay [6]. Besides, the binding signal in assay [7] is 1.47 fold enrichment (6-mer frequency, TF over GST control); in assay [8], 1.5 fold enrichment (6-mer frequency, TF over GST control); in assay [9], 1.21 fold enrichment (6-mer frequency, TF over GST control); in assay [10], 1.19 fold enrichment (6-mer frequency, TF over GST control); in assay [11], 1.23 fold enrichment (6-mer frequency, TF over GST control); in assay [12], 1.24 fold enrichment (6-mer frequency, TF over GST control). The binding signal in [13] was 1.25 fold enrichment (6-mer frequency, TF over GST control); in assay [14] it was 1.17 fold enrichment (6-mer frequency, TF over GST control); in assay [15] it was 1.26 fold enrichment (6-mer frequency, TF over GST control); in assay [16] it was 1.19 fold enrichment (6-mer frequency, TF over GST control); in assay [17], 1.15 fold enrichment (6-mer frequency, TF over GST control); in assay [18] it was 1.16 fold enrichment (6-mer frequency, TF over GST control).

The values are drawn from publication PMC7862700, “An all-to-all approach to the identification of sequence-specific readers for epigenetic DNA modifications on cytosine”.
